Results from PubChem BioAssay AID1745850 (National Center for Advancing Translational Sciences (NCATS), 2022).
About 260 (12%) of roughly 2,100 compounds were called active. Inconclusive results (about 58%) are left out. Calls follow the shape of the dose curve; as a rule, active = well fitted cell-killing curve with a large enough effect; inconclusive = small, poorly fitted or top-dose-only effect, or effect the other way; inactive = flat fitted curve, though single readings scatter. The list shows a part of the results. Entries that show only a call come without a potency.

assay: Viability Counterscreen for Confirmatory qHTS for Inhibitors of ATXN expression; conditions: HEK-293 ATXN2-luc cells viability, CellTiter-Fluor, 24 h; also: nearly all actives have a fitted effect of over 50% in size
Text: PI: Daniel Scoles Ph.D. University of Utah School of Medicine, Salt Lake City, Utah MLPCN Grant: NS073009 Spinocerebellar ataxia type 2 (SCA2) is a multisystem neurodegenerative disease caused by a dominantly acting mutation leading to expansion of a polyQ domain in the ataxin-2 protein (ATXN2). SCA2 patients develop progressive ataxia and later lose function in other neuronal systems. Prominent parkinsonian signs develop in some patients. Like many neurodegenerative disorders, no symptomatic or disease-modifying treatments are known. The primary objective of the proposed research is to identify compounds inhibiting ATXN2 expression and to test them for efficacy in SCA2 mouse models. We have developed a cell-based assay paired with an in vivo mouse model using identical luciferase expression constructs. This approach takes advantage of an ATXN2-luciferase transgene, with the luciferase gene flanked by the upstream and downstream portions of the ATXN2 gene. Here we describe a 5-7 dose quantitative high thoroughput screen (qHTS) for compounds lowering ATXN2 expression. We screened the NIH Molecular Libraries Small Molecule Repository (MLSMR) and NCGC's mechanistically annotated (MIPE) and drug repurposing (NPC) collections of compounds for lowering expression of an ATXN2-luciferase reporter in HEK-293 cells. The assay is a multiplexed cell viability assay to ensure target reduction in the absence of cytotoxicity. Secondary qHTS assays included a CMV-luciferase reporter expressed in HEK-293 cells as well as a biochemical assay using recombinant luciferase to detect inhibitors of the reporter enzyme. Compounds that inhibit ATXN2 expression but is not cytotoxic were selected for confirmatory and secondary screens.
PROTOCOL TABLE (as described by Inglese J, Shamu CE and Guy RK. 2007) SEQUENCE No. (e.g., 1, 2, 3, etc.); […] (e.g., Cells, Incubation, Reagent, etc.); VALUE; DESCRIPTION. 1; Cells; 4 uL; white, solid bottom, 1536-well Greiner assay plate. 2; Incubation; 2 hr; 37 degree C in 5% humidified CO2. 3; Compounds; 23 nL; Kalypsis pintool (Wako USA) equipped with a 1536-well pin head. 4; Incubation; 24 hr; 37 degree C in 5% humidified CO2. 5; Reagent; 1 uL; Gly-Phe-7-Amino-4-trifluoromethylcoumarin. 6; Incubation; 30 min; 37 degree C in 5% humidified CO2. 7; Detection; Fluorescence; ViewLux plate reader (PerkinElmer). 8; Reagent; 3 uL; SteadyGlo luciferase solution (Promega). 9; Incubation; 5 min; room temperature. 10; Detection; Luminescence; ViewLux plate reader (PerkinElmer). NOTES (numbers refer to Sequence numbers above) 1. S2 cells expressing ATXN2-luciferase reporter were suspended in phenol-red free DMEM and dispensed in assay plates using a Multidrop Combi dispenser (Thermo Fisher Scientific). Wells containing medium only were plated on each plate, and values were used to normalize (100% inhibition) in the luciferase and CellTiter-Fluor assays. 2. Assay plates were incubated. Evaporation was prevented by covering assay plates with metal lids containing holes to allow gas diffusion. 3. Compounds were added in a dose response manner with the final concentrations of 57, 11.4, 2.28, 0.46, 0.091, 0.018, 0.0037 uM. Vehicle-only plates, with DMSO being pin-transferred to columns 5-48, were inserted uniformly at the beginning and the end of each library to monitor and record any shifts in assay performance. 5. 125 uM Gly-Phe-7-Amino-4-trifluoromethylcoumarin (MP Biomedicals) working concentration was used at a final concentration of 25 uM. 7. To assess cell viability; the assay plates were read using the ViewLux high-throughput CCD imager (PerkinElmer), wherein single end-point fluorescence measurement was acquired (excitation 405/10; emission 540/25 nm). 8. Detection reagent SteadyGlo Luciferase (Promega) was added to the assay plate. 10. Luminescence is then measured on the ViewLux imager equipped with a clear emission filter using a 2 sec exposure. […]
Potency is read from the fitted curve at half-maximal effect.

| Compound | Potency |
| --- | --- |
| CCOC(=O)[C@]12Cc3ccsc3[C@H]1N(Cc1ccccc1)C(=O)c1ccccc12 | inactive |
| Cc1ccc(/C=C2\C(=O)NC(=S)N(c3ccccc3F)C2=O)s1 | 8.91 µM (active) |
| O=C1NC(=O)N(CCc2ccc(F)cc2)C(=O)/C1=C/C=C/c1ccccc1 | 11.2 µM (active) |
| CCOC(=O)c1c(N)n(CCN2CCCCC2)c2nc3ccccc3nc12 | inactive |
| N#Cc1cn(C2OC(CO)C(O)C2O)c2ncnc(N)c12 (stereo not drawn) | inactive |
| COC(=O)c1nc(-c2ccc3c(n2)C(=O)C(N)=C(OC)C3=O)c(N)c(-c2ccc(OC)c(OC)c2O)c1C | 15.8 µM (active) |
| COC(=O)C(O)(c1ccc(NC(=S)NC(=O)c2ccc(Cl)cc2Cl)c(C)c1)C(F)(F)F (stereo not drawn) | inactive |
| CC(C)CCNC(=O)c1c(N)n(Cc2ccc3c(c2)OCO3)c2nc3ccccc3nc12 | inactive |
| CCCCCn1c(=O)c(C(=O)NCc2ccccn2)c(O)c2ccccc21 | inactive |
| COc1cccc2c1C(=O)c1c(O)c3c(c(O)c1C2=O)CC(O)(C(C)=NO)CC3OC1CC(N)C(O)C(C)O1 (stereo not drawn) | 17.8 µM (active) |
| C1=NCCc2c1[nH]c1ccccc21 | inactive |
| CN1C2CCC1/C(=C/c1ccccn1)C(=O)/C2=C\c1ccccn1 | 1.26 µM (active) |
| CCC1(OC(=O)CN)C(=O)OCc2c1cc1n(c2=O)Cc2cc3ccccc3nc2-1 (stereo not drawn) | inactive |
| CC(C)(C)n1nnnc1C(CCc1ccccc1)N1CCC(n2c(=O)[nH]c3ccccc32)CC1 (stereo not drawn) | 22.4 µM (active) |
| CCC(C)N1C(=O)/C(=C\c2cnc(N(C)C)nc2)C(=O)NC1=S (stereo not drawn) | inactive |
| C[C@]12CC[C@H](O)C[C@H]1CC[C@@H]1C2CC[C@]2(C)[C@@H](C3=CC(=O)OC3)[C@@H](O)C[C@]12O (stereo partly drawn) | inactive |
| Cc1c2ccncc2c(C)c2c1[nH]c1ccccc12 | 22.4 µM (active) |
| COc1ccc(CCNCc2ccc(F)cc2)cc1OC | inactive |
| CCCCCCC(=O)N/N=C/c1c(O)n(CCCC)c(=S)[nH]c1=O | inactive |

| Compound | Potency |
| --- | --- |
| CCCCCn1c(NC(=O)c2ccco2)c(C(=O)OCC)c2nc3ccccc3nc21 | 28.2 µM (active) |
| NC(Cc1ccc(Cl)cc1)c1csc(Nc2ccccn2)n1 (stereo not drawn) | 25.1 µM (active) |
| CSCCC(c1nnnn1-c1c(C)cccc1C)N1CCC2(CC1)C(=O)NCN2c1ccccc1 (stereo not drawn) | 31.6 µM (active) |
| CC(=NCCc1c[nH]c2ccccc12)c1c(O)n(Cc2ccccc2)c(=O)[nH]c1=O | inactive |
| Cc1cccc(C)c1-n1nnnc1C(c1cc2ccccc2o1)N1CCC(n2c(=O)[nH]c3ccccc32)CC1 (stereo not drawn) | 8.91 µM (active) |
| N#Cc1c(Br)n(C2OC(CO)C(O)C2O)c2ncnc(N)c12 (stereo not drawn) | inactive |
| c1ccc2sc(N3CCNCC3)nc2c1 | inactive |
| Cc1cccc(-n2c(/C=C/c3ccc([N+](=O)[O-])o3)nc3ccccc3c2=O)c1 | 7.08 µM (active) |
| CC[C@@]1(O)C(=O)OCc2c1cc1n(c2=O)Cc2cc3c(NC(=O)CN)cccc3nc2-1 | inactive |
| O=c1[nH]c2ccccc2n1C1CCN(C(CCc2ccccc2)c2nnnn2C2CCCC2)CC1 (stereo not drawn) | 22.4 µM (active) |
| COC1C(O)C(C)OC(OC2C(Oc3cccc4c(O)c5c(=O)oc6ccc(C)c7c(=O)oc(c34)c5c67)OC(C)C(O)C2O)C1O (stereo not drawn) | inactive |
| C#CCCC[C@@H]1OC(=O)CNC(=O)C([C@@H](C)CC)NC(=O)[C@@H]2CCCN2C(=O)C([C@@H](C)CC)OC(=O)[C@H](Cc2ccccc2)N(C)C(=O)[C@H](C(C)C)NC(=O)C1(C)C (stereo partly drawn) | 22.4 µM (active) |
| CCn1c(O)c(/C=N/NC(=O)c2ccccc2)c(=O)n(CC)c1=S | inactive |
| O=C(Nc1ccc(OC(=O)N2CCCCC2)cc1)N1CCOCC1 | inactive |
| O=[N+]([O-])c1oc2ccc3ccccc3c2c1CCO | 28.2 µM (active) |
| O=C(NN=Cc1ccc(N(CCCl)CCCl)cc1)c1cc(=O)[nH]c(=O)[nH]1 | inactive |
| COc1ccc(N=Cc2c(O)n(-c3ccc(C)cc3)c(=O)[nH]c2=O)cc1 | inactive |
| C=CCCC[C@@H]1OC(=O)CNC(=O)C([C@@H](C)CC)NC(=O)[C@@H]2CCCN2C(=O)C([C@@H](C)CC)OC(=O)[C@H](Cc2ccccc2)N(C)C(=O)[C@H](C(C)C)NC(=O)C1(C)C (stereo partly drawn) | 3.16 µM (active) |
| CC(=O)OC1(C)CC(C)C(=O)C(C(O)CC2CC(=O)NC(=O)C2)C1 (stereo not drawn) | inactive |
